# Screening data from PubChem BioAssay.
# PI5P4Ka inh: qHTS for Inhibitors of phosphatidylinositol 5-phosphate 4-kinase (PI5P4K); PI5P4Kalpha enzyme, ADP-Glo luminescence, 60 min; hits give low values; max response, %; hit rate 1.2% among 330,000; active = max response of -50% or lower; inconclusive = between -30% and -50%; inactive = -30% or higher; note: value at the top dose of about 77 µM
# Target sequence (P48426 whole entry, looked up): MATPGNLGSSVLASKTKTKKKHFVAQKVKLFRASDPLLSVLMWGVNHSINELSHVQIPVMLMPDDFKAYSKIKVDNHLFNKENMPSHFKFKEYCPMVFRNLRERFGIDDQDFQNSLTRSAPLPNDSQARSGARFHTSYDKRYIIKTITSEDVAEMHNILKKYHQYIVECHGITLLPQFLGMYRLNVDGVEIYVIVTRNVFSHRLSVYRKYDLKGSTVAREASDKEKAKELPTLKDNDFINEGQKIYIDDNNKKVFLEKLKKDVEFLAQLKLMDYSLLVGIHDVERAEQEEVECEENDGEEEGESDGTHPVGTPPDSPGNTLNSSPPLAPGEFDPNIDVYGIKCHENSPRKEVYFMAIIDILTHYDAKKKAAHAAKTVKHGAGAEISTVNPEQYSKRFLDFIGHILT
#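 Single end-point luminescence (ADP-Glo) quantified ADP from PI5P4Kalpha turnover; ATP 5 microM final, 1 h at RT, 0.1% CHAPS and 0.28 mM EGTA in HEPES pH 7.4.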
# PI4K2A block: qHTS for small molecular inhibitors of PI4K2A. purified PI4K2A, ADP-Glo luminescence, 1 h; hits give low values. activity change, negative = inhibition, % at 76.9 µM. hit rate 0.13% among 420,000. AID 1346378, 2018; in the data active = activity change below about -50%; inconclusive = mostly about -30% to -49%;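 note: -100% = wells without enzyme as full effect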
#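 ADP-Glo luminescence measured ADP generated by PI4K2A enzyme (4 ug/mL before mixing) with 1.2 mM PI substrate (pre-mix) and 300 microM ATP (pre-mix). Tris pH7.5 buffer with MgCl2, Triton X-100; 1 h reaction at ambient temperature.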
# Pin1 inh: qHTS Assay to Find Inhibitors of Pin1 | Peptidyl-prolyl cis-trans isomerase NIMA-interacting 1 (Homo sapiens), Q13526 | Pin1 FP peptide displacement, HiFluor488, 10 min | Potency, µM (doses to about 115 µM), for inactives: top-dose activity, negative = inhibition, hits mostly inhibitors | hit rate 0.009% among 390,000; active = well fitted inhibition curve with a large enough effect in the polarisation, with a control signal flat, not every such curve was filed as active; inconclusive = small, poorly fitted or top-dose-only effect, or effect the other way, or a change in a side signal; inactive = no such curve, though single readings can be large or run the other way; the % refers to the polarisation; note: potency is the fitted concentration of half-maximal effect
# Target sequence (Q13526 whole entry, looked up): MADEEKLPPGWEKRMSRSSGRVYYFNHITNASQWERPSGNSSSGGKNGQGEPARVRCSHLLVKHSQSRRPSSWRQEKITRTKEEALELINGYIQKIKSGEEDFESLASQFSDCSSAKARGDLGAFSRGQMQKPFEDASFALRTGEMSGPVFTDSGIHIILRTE
# KAT2A inh: qHTS Assay for Inhibitors of GCN5L2. hit rate 0.21% among 390,000. Potency, µM (highest dose often 58.9 µM), for the others: at the top dose activity change, negative = inhibition, actives largely listed as inhibitors. Histone acetyltransferase KAT2A (Homo sapiens), Q92830. GCN5L2 HAT assay, ThioGlo1 CoA-SH fluorescence. AID 504327, 2011; note: potency is the fitted concentration of half-maximal effect
#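 Free CoA generated was detected with ThioGlo1 (50uM) fluorescence at Ex340nm/Em540nm, read immediately and after 20 min at room temperature. Enzyme, 20 nM in HEPES pH 7.5 buffer, saw compounds 15 min before adding 75uM H3(1-25) peptide and 70uM acetyl-CoA.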
# Tb PGK inh: qHTS Assay to Find Inhibitors of Phosphoglycerate Kinase. AID 602233, 2012. hit rate 0.043% among 380,000. Potency, µM (series often up to 57.5 µM), inactives show at the top dose activity change, negative = inhibition, usual class: inhibitors. PGK/GAPDH coupled, Kinase-Glo luminescence, 60 min. Phosphoglycerate kinase, glycosomal (Trypanosoma brucei brucei), P07378; note: potency is the fitted concentration of half-maximal effect; nearly all actives have a fitted effect of over 60% in size
#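 Recombinant glycosomal PGK reaction used 1,3-bisphosphoglycerate generated in-well by GAPDH (100nM final) in 100mM TEA pH 7.6, 5mM MgCl2, 0.01% Tween-20. After 60 minutes at room temperature, ATP was read by Kinase-Glo Plus luminescence end-point.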
# GoLoco inh red: qHTS Assay for Inhibitors of RGS12 GoLoco Motif Activity (Red Fluorophore); Guanine nucleotide-binding protein G(i) subunit alpha-1 (Homo sapiens), P63096; Gai1:RGS12 GoLoco peptide FP, rhodamine, 10 min; Potency, µM (series often up to 61.6 µM), without a hit: at the highest dose activity, negative = inhibition, usual class: inhibitors; hit rate 0.44% among 230,000; active = well fitted inhibition curve with a large enough effect, not every such curve was filed as active; inactive = no such curve, though single readings can be large or run the other way; note: potency is the fitted concentration of half-maximal effect; nearly all actives have a fitted effect of over 30% in size
# ADP-Glo interf: qHTS for Inhibitors of PI5P4K: ADP-Glo counter assay | shares compounds with PI5P4Ka inh | ADP-Glo detection counter-screen, luciferase luminescence, no enzyme | Potency, µM (series often up to 76.9 µM), for inactives: at the top dose activity change, negative = inhibition, hits mostly inhibitors | 1,100 tested, under 10 active
# * marks the source's active call; other numbers are inactive results; i = inactive; ? = inconclusive; / = no result shown. Shown are actives, neighbours in structure and some others; about 1.2% of the full set was active somewhere. Unless noted, calls come from the whole dose curve; as a rule, active = well fitted curve in the direction sought with a large enough effect; inconclusive = small, poorly fitted or top-dose-only effect, or another doubt; inactive = no such curve, though single readings can be large; an effect the other way counts as inactive or inconclusive. Unless noted, % is set by controls: 0 for no effect and ±100 for the full control effect.
SMILES,PI5P4Ka inh,PI4K2A block,Pin1 inh,KAT2A inh,Tb PGK inh,GoLoco inh red,ADP-Glo interf
COc1ccc(Cl)cc1S(=O)(=O)NCCCn1ccnc1,-23,-6,-13%,1%,3%,/,-1%
Cc1ccc([N+](=O)[O-])cc1S(=O)(=O)Nc1ccc(C(=O)N2CCN(C(=O)c3ccco3)CC2)cc1,-53*,-3,4%,-1%,-13%,/,0%
COc1ccccc1NC(=O)Nc1nc(CC(=O)Nc2cc(F)ccc2F)cs1,-52*,-3,69%,-15%,-13%,/,3%
Nc1c(C=C2C=CC(=O)C=C2)c(=O)nc2sc(CC(=O)N3CCOCC3)nn12,-22,-7,9%,2%,-5%,/,/
O=S(=O)(c1ccccc1)N1N=C(c2cccs2)CC1c1ccc(Br)cc1 (stereo unspecified),-55*,0,4%,-1%,-4%,27%,5%
Cc1cccc(Nc2nc3ccccc3s2)c1C,12,-7,0%,-4%,-3%,7%,/
Cc1oc(-c2ccc(Cl)cc2)cc1-c1nn2c(-c3ccoc3C)nnc2s1,-65*,-12,17%,-29%,-13%,63%,0%
COc1ccc(Cc2c(-c3ccco3)nc3c(C)cc(Br)cn23)c(C)c1,?,-1,/,/,/,/,/
CN1C(=O)C2(Oc3ccccc3C3CC(c4ccccc4)=NN32)c2ccccc21 (stereo unspecified),1,-4,29%,-8%,-3%,10%,/
NC(=O)c1ccsc1NC(=O)COC(=O)CNC(=O)c1ccc(F)cc1,-51*,14,?,-2%,0%,/,2%
COC(=O)c1c(NC(=O)c2ccccc2N(C)S(=O)(=O)c2ccccc2)sc2c1CCCC2,7,-4,12%,-3%,-11%,7%,/
CCC(C)NC(=O)c1cccc(OCc2c(C)noc2C)c1 (stereo unspecified),5,-2,-13%,-6%,-5%,15%,/
O=C(CCS(=O)(=O)c1ccc(Br)cc1)NCc1ccc(F)cc1,?,-8,-3%,-10%,?,/,-3%
Cc1sc2ncn(CC(=O)NCc3ccco3)c(=O)c2c1-c1ccc(F)cc1,?,-1,-1%,1%,-6%,14%,/
O=C(NNC(=O)c1cccs1)c1ccc2ccccc2c1,4,2,13%,1%,2%,6%,/
COc1ccc(NC(=O)CN(C)C(=O)c2cccc(-n3cccc3)c2)cc1,-62*,-15,?,?,?,/,-3%
O=C1c2cccc3c([N+](=O)[O-])ccc(c23)C(=O)N1c1ccc(Cl)cn1,/,27,?,-9%,i,-7%,/
Cc1cc(NC(=O)c2cc(S(=O)(=O)N3CCCCC3)ccc2C)no1,-54*,-13,?,-25%,-8%,/,-8%
Cc1ccc(N2CC(C(=O)NCc3ccccn3)CC2=O)cc1 (stereo unspecified),/,0,2%,-4%,-5%,-5%,/
O=S(=O)(NCCc1cn2ccccc2n1)c1cccs1,8,-6,3%,0%,10%,8%,/
COc1ccc(CC(=O)NCC(=O)NC(Cc2ccccc2)C(=O)O)cc1 (stereo unspecified),-65*,0,?,-22%,-3%,/,-1%
O=C(Cn1cnc2scc(-c3cccc([N+](=O)[O-])c3)c2c1=O)NCc1ccco1,-94*,-15,/,-28%,?,11%,4%
Cc1[nH]c(=O)[nH]c(=O)c1/C=N/NC(=O)[C@H](C)N,-28,-6,-10%,0%,-8%,8%,/
O=C(NCc1ccco1)c1cc2ccc(O)cc2oc1=O,-81*,-76*,-7%,?,?,13%,?
COCCNC(=O)C(c1ccc(Cl)cc1)N(Cc1ccco1)C(=O)CCC(=O)Nc1ccccn1 (stereo unspecified),-53*,-5,4%,-8%,9%,/,2%
SMILES,PI5P4Ka inh,PI4K2A block,Pin1 inh,KAT2A inh,Tb PGK inh,GoLoco inh red,ADP-Glo interf
O=C(Nc1ccc(O)cc1)/C(=C\c1ccncc1)NC(=O)c1ccccc1,-8,-3,0%,1%,-10%,-9%,/
O=C(O)c1ccc(Cl)c(S(=O)(=O)Nc2ccc3[nH]c(=O)[nH]c3c2)c1,-65*,0,-19%,-6%,-5%,9%,5%
CCOC(=O)C1=C(c2ccccc2)NC(=O)NC1c1ccc(O)c(Cl)c1 (stereo unspecified),1,2,3%,-20%,-6%,/,/
NS(=O)(=O)c1cccc(NC(=O)CSc2nnnn2-c2ccccc2)c1,-89*,7,-1%,-5%,1%,9%,-6%
Cc1cccc(S(=O)(=O)NC(=O)C2(C)CCN2C(=O)Cc2cc(F)ccc2F)c1 (stereo unspecified),-73*,-5,/,/,/,/,-8%
Cc1ccc(NC(=O)CN(C)C(=O)c2cccc(-n3cccc3)c2)cc1,-101*,-16,/,?,?,/,-1%
Cc1sc2ncn(CC(=O)N3CCC(C(N)=O)CC3)c(=O)c2c1S(=O)(=O)N1CC(C)CC(C)C1 (stereo unspecified),-90*,4,?,2%,-25%,/,-10%
CC(C)(C)Sc1ccc2nc3c(n2c1)CCCC3,-2,-1,-4%,-5%,3%,6%,/
CCc1ccc(/C=C2/SC(=S)NC2=O)cc1,/,0,/,?,/,/,/
CNC(=S)N(Cc1cccs1)Cc1cc2ccc(OC)cc2[nH]c1=O,-60*,-5,1%,1%,-2%,1%,0%
C=C(C)C(=O)Nc1cccc(C2=NOC3(C2)C[C@@H](C(N)=O)N(C(=O)/C(C)=C/C)C3)c1 (stereo partly specified),?,-26,/,-11%,?,6%,/
O=C(N/N=C/c1ccccn1)c1ccc(Cl)cc1,-4,1,2%,-7%,-8%,/,/
CC(=O)c1c(N2CCOCC2)nc(=S)n(-c2ccc([N+](=O)[O-])cc2)c1C,-3,1,-1%,-2%,5%,8%,/
Cc1ccc([N+](=O)[O-])cc1S(=O)(=O)Nc1ccc(C(=O)N(C)C)cc1,1,3,-2%,-5%,-2%,3%,/
CCCS(=O)(=O)NC(=O)C1(C)CCN(C(=O)c2ccnc(Cl)c2)C1 (stereo unspecified),-2,-1,/,/,/,/,/
Cc1ccc(S(=O)(=O)NNC(=O)C(=O)NNS(=O)(=O)c2ccc(C)cc2)cc1,6,-3,-8%,-6%,-8%,5%,/
COc1cc(NC2=Nc3cccc4cccc2c34)cc(OC)c1OC,-50*,2,73%,-4%,-2%,108%,-3%
